Hits are enriched below; roughly 9.2% of the tested compounds scored in any of these assays.
Rab9 promoter act = qHTS Assay for Rab9 Promoter Activators. Huh7 Rab9 promoter-luciferase reporter, luminescence, 24 h. Potency, µM (highest dose often 9.22 µM), inactives show at the highest dose activation, negative = inhibition, actives largely listed as activators. 320,000 tested, 2.8% active; further: % of control where 0% means no effect; nearly all actives have a fitted effect of over 60% in size
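Using Huh7 cells stably transfected with Rab9 promoter–luciferase, compounds were incubated 24 h at 37 °C, 5% CO2; luciferase luminescence was read 10 min after reagent addition.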
ELG1 repair inh = qHTS screen for small molecules that inhibit ELG1-dependent DNA repair in human embryonic kidney (HEK293T) cells expressing luciferase-tagged ELG1; 330,000 tested, 2.3% active; HEK293T ELG1-luciferase reporter, luminescence, 16 h; DNA damage induced by 5-fluorouridine; Potency, µM (titrated, usually from 46.1 µM), without a hit: top-dose activity change, negative = inhibition, usual class: inhibitors; AID 504467, 2011; further: on the % scale 0 is the no-effect control and ±100 the full control effect; nearly all actives have a fitted effect of over 55% in size
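Reporter activity after DNA damage by 5-fluorouridine is monitored. Compound-treated cells incubate 16 hr at 37 °C, then ONE-Glo is added for 30 min before luminescence reading.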
FLuc counter = qHTS profiling assay for firefly luciferase inhibitor/activator using purifed enzyme and Km concentrations of substrates (counterscreen for miR-21 project); Potency, µM (highest dose often 57.5 µM), for inactives: at the highest dose activity change, negative = inhibition, actives largely listed as inhibitors; Luciferin 4-monooxygenase (Photinus pyralis), P08659; 360,000 tested, 6.9% active; AID 588342, 2011; purified FLuc, Km substrates, luminescence inhibition;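 further: plate controls were vehicle for no effect and reference inhibitor for full effect; nearly all actives have a fitted effect of over 55% in size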
Target sequence (P08659 whole entry, looked up): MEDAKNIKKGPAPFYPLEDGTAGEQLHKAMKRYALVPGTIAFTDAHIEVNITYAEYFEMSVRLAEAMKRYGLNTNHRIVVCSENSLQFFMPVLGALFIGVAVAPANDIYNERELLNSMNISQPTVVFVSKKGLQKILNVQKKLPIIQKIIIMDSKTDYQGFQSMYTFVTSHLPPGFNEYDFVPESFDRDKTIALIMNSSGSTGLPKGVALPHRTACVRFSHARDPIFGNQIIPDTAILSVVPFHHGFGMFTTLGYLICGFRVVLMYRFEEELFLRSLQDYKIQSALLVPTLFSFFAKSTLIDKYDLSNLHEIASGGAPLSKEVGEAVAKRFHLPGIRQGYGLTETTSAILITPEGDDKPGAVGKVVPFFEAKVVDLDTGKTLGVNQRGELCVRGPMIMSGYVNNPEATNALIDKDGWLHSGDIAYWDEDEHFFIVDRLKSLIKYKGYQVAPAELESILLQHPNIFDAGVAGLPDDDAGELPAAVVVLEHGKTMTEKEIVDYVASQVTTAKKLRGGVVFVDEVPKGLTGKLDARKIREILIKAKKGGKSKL
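Purified P. pyralis luciferase (10nM final) with 10uM D-luciferin and 10uM ATP (Km levels) in 50mM Tris acetate pH 7.5, 10mM Mg acetate, 0.01% Tween-20, 0.05% BSA; qHTS 6-point titration, ~60 µM downward; luminescence read.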
NPC1 prom act = qHTS Assay for NPC1 Promoter Activators; Huh7 NPC1 promoter luciferase reporter, 24 h; Potency, µM (highest dose often 9.22 µM), for the others: top-dose activation, most hits filed as activators; 320,000 tested, 2.4% active; AID 485313, 2010; further: % of control where 0% means no effect; nearly all actives have a fitted effect of over 60% in size
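Huh7 reporter cells (NPC1 promoter driving luciferase) are dosed with compound for 24 h at 37 °C, 5% CO2; luciferase detection reagent is then added and luminescence measured after 10 min at ambient temperature.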
SMN2 splice enh = qHTS Assay for Enhancers of SMN2 Splice Variant Expression. HEK293 SMN2-luciferase splicing reporter, luminescence, 30-36 h. 210,000 tested, 2.8% active. Potency, µM (titrated, usually from 46.1 µM), without a hit: at the top dose activity change, positive = activation, usual class: activators; further: % of control where 0% means no effect; nearly all actives have a fitted effect of over 55% in size
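qHTS luciferase splicing reporter: luminescence rises when SMN2 exon 7 is included in transfected HEK293 cells. Compound exposure lasted 30-36 h at 37C, with 4.5 mM final sodium butyrate as control, followed by a ONE-Glo read.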
ELG1 genotoxic = qHTS screen for small molecules that induce genotoxicity in human embryonic kidney (HEK293T) cells expressing luciferase-tagged ELG1; HEK293T ELG1-luciferase reporter, luminescence, 16 h; Potency, µM (highest dose often 46 µM), inactives show top-dose activity change, positive = activation, actives largely listed as activators; 330,000 tested, 1.3% active; AID 504466, 2011; further: % of control where 0% means no effect; nearly all actives have a fitted effect of over 60% in size
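16 hr compound incubation (37 °C, 5% CO2) of HEK293T cells carrying luciferase-tagged ELG1; luciferase then measured by ONE-Glo luminescence after 30 min at RT.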
Starred values were filed as active, the others as inactive; ? = inconclusive; . = no result shown; [ ] = dose if it differs, or a comment. The call rests on the fitted dose curve; in most records, active means well fitted curve in the direction sought with a large enough effect; inconclusive means small, poorly fitted or top-dose-only effect, or another doubt; inactive means no such curve, though single readings can be large; an effect the other way counts as inactive or inconclusive. Potency means the concentration at half of the fitted maximal effect.

SMILES | Rab9 promoter act | ELG1 repair inh | FLuc counter | NPC1 prom act | SMN2 splice enh | ELG1 genotoxic
O=C(c1cccc(-c2nnc(-c3ccccc3)o2)c1)N1CCCCC1 | ? | ? | 16.9µM* | ? | 14.1µM* | ?
COc1ccc(/C=C2\CCc3c2nc2ccccc2c3C(=O)O)cc1OC | 0.316µM* | ? | 0.301µM* | 0.398µM* | . | 4.11µM*
CCOc1ccccc1CNS(=O)(=O)c1ccc2c(c1)CCCN2C(C)=O | . | . | -2.2% | . | . | .
CC(NC(=O)c1ccc(Cn2c(SCc3ccccc3)nc3cccnc32)cc1)c1ccccc1 (stereo not given) | . | . | -2.3% | . | . | .
COc1ccc([C@H]2CC(=O)C=C(c3cccc(OC)c3OC)C2)cc1OC | 1.9% | 9.2µM* | -10.0% | -3.6% | . | -7.1%
O=C(NCc1ccccc1)Nc1cccn(Cc2ccc(Cl)cc2)c1=O | -28.5% | 9.4% | ? | -11.3% | . | -0.5%
CCS(=O)(=O)c1ccc(-c2cccc(NC(=O)COc3ccccc3)c2)nn1 | 0.4% | 14.3% | 0.9% | -0.1% | . | 5.9%
O=C(c1cn[nH]c1)c1cc(F)ccc1O | -9.1% | 20.6µM* | 1.9% | -3.7% | -16.0% | -13.6%
c1csc(-c2nc3nc4ccccc4nc3n2Cc2ccc3c(c2)OCO3)c1 | ? | ? | 2.69µM* | 29.4% | ? | -1.2%
Cc1cccc2nc(CSc3ccccc3C(=O)O)cn12 | ? | ? | 15.1µM* | 28.2% | . | 8.2%
Cc1ccc2c(CN3CC(C)CC(C)C3)cc(=O)oc2c1C (stereo not given) | -4.6% | 7.5% | -14.1% | 1.1% | . | -0.1%
CCn1c(CSc2nc(C)cc(C)n2)nnc1SCC(=O)Nc1nc(-c2ccccc2)cs1 | -6.8% | -5.0% | 0.9%[2.3 µM] | -0.2% | -9.5% | -5.6%
Cc1cccc(Cn2c(SCc3ccc(C(=O)NCc4ccccc4F)cc3)nc3cccnc32)c1 | . | . | -4.3% | . | . | .
Cn1c(=O)n(C)c2cc(NC(=O)c3ccccc3NS(C)(=O)=O)ccc21 | 6.0% | ? | 26.9µM* | 6.3% | . | 13.7%
CN1/C(=C\C(=O)COC(=O)c2ccc(O)cc2)C(C)(C)c2ccccc21 | -1.5% | 20.6µM* | 4.8% | 0.7% | . | -6.8%
COc1cc(C(=O)N2CCN(C(=O)c3cc(-c4ccc(Br)cc4)n[nH]3)CC2)cc(OC)c1OC | 2.2% | -9.7% | 10.7µM* | 0.8% | . | 1.5%
Cc1ccc(CSc2nc3ccc(NC(=O)COc4ccccc4)cc3s2)cc1 | . | . | 2.3% | . | . | .
COc1cc(CNC(=O)c2cc(C(=O)NCc3cc(OC)cc(OC)c3)n(C)n2)cc(OC)c1 | -1.6% | 20.6µM* | 1.2% | -1.6% | . | 1.4%
COc1cc2nc(SCC(=O)c3ccc(Br)cc3)n3nc(C)nc3c2cc1OC | -6.2% | 4.11µM* | -1.7% | -3.8% | -6.3% | -0.7%
C/C=C(\C)C(=O)O[C@H]1C[C@@]2(C)CCC(C(C)C)C2(O)CC[C@@]1(C)O (stereo not given in full) | . | . | . | . | -10.6% | .
Cc1cccc2sc(NC(=O)CCNS(=O)(=O)c3cccs3)nc12 | 5.1% | ? | -0.6% | -10.1% | 0.9% | -7.9%
O=C(COC(=O)c1ccccc1-n1cnnn1)c1ccc(F)cc1 | -2.7% | ? | 6.01µM* | 5.7% | . | ?
CCCOc1ccc(C2c3c(-c4ccccc4O)n[nH]c3C(=O)N2Cc2ccncc2)cc1OCC (stereo not given) | . | . | -1.3% | . | 15.4% | .
COc1ccc(-c2cc3nnc(-c4ccccc4)nc3s2)cc1 | ? | ? | 0.169µM* | 22.0% | 0.708µM* | ?
